Experimental findings from PubChem BioAssay AID651551 (Sanford-Burnham Center for Chemical Genomics, 2012) are described below.

The assay in a line: GAPDH versus PEG-3 reporter suppression – cell-based, luminescence, counter-screen for PEG-3 promoter inhibitor project, SAR follow-up (AID 651551). The settings on record: HeLa PEG-Prom / GAPDH luciferase reporter, 6 or 24 h, run 2, 24 h; at 99 µM (top of the series).
With `Cc1cc(NC(=O)c2ccccc2)n(-c2nc3ccccc3n2C)n1`, the inhibition % (higher = more inhibition) amounted to 4.57%.
For the compound `COc1ccc(-n2nc(C(=O)NCC(=O)Nc3cccc(OC)c3)c3ccccc3c2=O)cc1`, the inhibition % (higher = more inhibition) was 27.5%.
The figure for `Cc1nc(NC(=O)c2ccccc2)sc1-c1csc(Nc2ccccc2)n1` is 87.7%.
For `Cc1cc(NC(=O)c2ccccc2C(F)(F)F)n(-c2nc3ccccc3[nH]2)n1`, the inhibition % (higher = more inhibition) came to 95.1%.
The figure for `Cc1cc(NC(=O)c2ccccc2C)n(-c2nc3ccccc3[nH]2)n1` is 76.4%; for `Cc1nc(NC(=O)c2ccccc2)sc1-c1csc(Nc2cccc(Cl)c2C)n1` it is 46.8%; for `COc1ccc(-n2nc(C(=O)NCC(=O)Nc3cc(OC)c(OC)c(OC)c3)c3ccccc3c2=O)cc1OC` it is 71.7%.
As to `CCn1cc(C(=O)NCc2ccco2)c(=O)c2cc(S(=O)(=O)N3CCCC3)ccc21`, the inhibition % (higher = more inhibition) came to 48.4%.
On to `Cc1ccc(Cl)cc1Nc1nc(-c2sc(NC(=O)c3ccco3)nc2C)cs1`, for which the inhibition % (higher = more inhibition) came out at 85.8%.
The figure for `CCCn1nc(C(=O)Nc2nc3ccccc3s2)c2ccccc2c1=O` is 44.3%; for `COCCCNC(=O)c1ccc(Cn2c(=O)c3ccccc3n(Cc3ccccc3C#N)c2=O)cc1` it is 78%.
`O=C(Nc1nccs1)c1nn(-c2ccccc2)c(=O)c2ccccc12`: the inhibition % (higher = more inhibition) amounted to 56.2%.
As for `COc1ccc(Cl)cc1Nc1nc(-c2sc(NC(=O)c3ccccc3)nc2C)cs1`, the inhibition % (higher = more inhibition) worked out at 75.6%.
With `Cc1cc(NC(=O)c2cccc(C)c2C)n(-c2nc3ccccc3[nH]2)n1`, the inhibition % (higher = more inhibition) was 54.6%.
As for `CCn1nc(C(=O)Nc2nc(-c3ccccn3)cs2)c2ccccc2c1=O`, the inhibition % (higher = more inhibition) was found to be 53.9%.
On to `Cc1nc(NC(=O)c2ccccc2)sc1-c1csc(Nc2ccccc2Cl)n1`, for which the inhibition % (higher = more inhibition) was determined as 60.8%.
Regarding `COc1ccc(-n2nc(C(=O)NCC(=O)Nc3ccc(OC)c(OC)c3)c3ccccc3c2=O)cc1`, the inhibition % (higher = more inhibition) came out at 86.5%.
As to `Cc1cc(NC(=O)c2ccccc2)n(-c2nc3ccccc3[nH]2)n1`, the inhibition % (higher = more inhibition) was -1.45%.
Regarding `O=C(Nc1nc2ccccc2s1)c1nn(-c2ccccc2)c(=O)c2ccccc12`, the inhibition % (higher = more inhibition) was 60.8%.
Take `CCCn1nc(C(=O)Nc2nc(-c3ccncc3)cs2)c2ccccc2c1=O`: the inhibition % (higher = more inhibition) is 72%.
For the compound `COc1ccccc1Nc1nc(-c2sc(NC(=O)c3ccco3)nc2C)cs1`, the inhibition % (higher = more inhibition) was found to be 76.4%.
`O=C(Nc1nc(-c2ccccc2)cs1)c1nn(-c2ccccc2)c(=O)c2ccccc12`: the inhibition % (higher = more inhibition) amounted to 43.1%.
As for `CCCn1nc(C(=O)Nc2nc(-c3ccccn3)cs2)c2ccccc2c1=O`, the inhibition % (higher = more inhibition) is 71.7%.
